Screening results from PubChem.
HP1b binding inh = inhibitors of HP1-beta chromodomain binding to methylated histone tails; P83916; AlphaScreen HP1-beta / biotin-H3K9me3 peptide binding; Potency, µM (top dose mostly 114 µM), without a hit: at the top dose activity change, negative = inhibition, usual class: inhibitors; hit rate 0.56% among 390,000; AID 540317; note: potency is the fitted concentration of half-maximal effect; nearly all actives have a fitted effect of over 70% in size
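AlphaScreen: HP1-beta (50 nM) preformed 30 min with biotin-H3(1-18)K9me3 peptide (50 nM) in PBS pH 7.4, 0.01% Tween-20. Compound added for 30 min at RT, then streptavidin donor/nickel chelate acceptor beads (10 ug/mL) for 30 min.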
JMJD2A Tudor = JMJD2A Tudor domain (human) inhibition | hit rate 4.4% among 390,000 | AID 504339 | Potency, µM (series often up to 114 µM), for the others: at the top dose activity change, negative = inhibition, hits mostly inhibitors | AlphaScreen JMJD2A-Tudor / H3K4me3 peptide binding; note: potency is the fitted concentration of half-maximal effect; % is set by controls: 0 for no effect and ±100 for the full control effect; nearly all actives have a fitted effect of over 50% in size
G9a inh = G9a (human) methyltransferase inhibition. G9a H3K9 monomethylation, AlphaScreen, 2 h. Q96KQ7. hit rate 8.8% among 350,000. Potency, µM (highest dose often 102 µM), inactives show at the top dose activity, negative = inhibition, actives largely listed as inhibitors; note: potency is the fitted concentration of half-maximal effect; % is set by controls: 0 for no effect and ±100 for the full control effect; nearly all actives have a fitted effect of over 75% in size
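Quantitative HTS format: methyltransferase activity on a biotin-tagged H3K9 peptide is measured by AlphaScreen, using a rabbit anti-monomethyl-H3K9 antibody with streptavidin donor and anti-IgG acceptor beads. Final levels are 20 nM enzyme, 500 nM peptide, 20 uM SAM; 2 h RT.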
BAZ2B inh = blocks human BAZ2B | Potency, µM (top dose mostly 114 µM), for the others: at the highest dose activity change, negative = inhibition, hits mostly inhibitors | Q9UIF8 | AlphaScreen BAZ2B-H3K14Ac peptide displacement | hit rate 4.4% among 360,000; note: potency is the fitted concentration of half-maximal effect; % is set by controls: 0 for no effect and ±100 for the full control effect; nearly all actives have a fitted effect of over 60% in size
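Inhibition is scored as reduced AlphaScreen emission. The BAZ2B/b-H3(5-23)K14Ac complex (50 nM each) in PBS pH 7.4, 0.01% Tween-20 meets compound (up to 110 uM) for 30 min at RT before bead addition.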
CtBP-E1A blk = inhibitors of CtBP/E1A interaction. hit rate 0.49% among 340,000. AID 651724. activity change, % (no concentration beside the values). AlphaScreen GST-E1A/His-CtBP binding, 1536-well; active compounds read low; in the data active = activity change below about -65%; inconclusive = mostly about -30% to -63%; note: % is set by controls: 0 for no effect and ±100 for the full control effect
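AlphaScreen with 125 nM GST-E1A and 125 nM His-CtBP (5X stocks) in Tris pH 8.0, 300 mM NaCl, BSA, Tween 20, TCEP. Compounds preincubated 2 h at 37 deg C, then glutathione donor/nickel acceptor beads added for 1 h at 37 deg C in dark.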
Six1-Eya2 inh = Six1/Eya2 interaction inhibition | Q15475+O00167 | AlphaScreen GST-Six1/His-Eya2 binding, biochemical; active compounds read low | activity change, % (no concentration beside the values) | hit rate 0.56% among 360,000 | AID 651725; in the data active = activity change below about -65%; inconclusive = mostly about -30% to -63%; note: % is set by controls: 0 for no effect and ±100 for the full control effect
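Six1/Eya2 binding was read as AlphaScreen signal after compounds were pinned into GST-Six1 plus His-tagged Eya2 (5X stock 250/500 nM) in pH 8.0 Tris/NaCl/TCEP buffer, beads added, then incubated 1 h, 37 C, dark.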
An asterisk follows results filed as active; u = inconclusive; x = no result shown; ! = a repeat was not active; [ ] = remark or other dose. This is a sample that favours compounds with a hit; in the whole collection about 10% have one here. Unless noted, calls come from the whole dose curve; as a rule, active = well fitted inhibition curve with a large enough effect; inconclusive = small, poorly fitted or top-dose-only effect; inactive = no such curve, though single readings can be large or run the other way.

SMILES	HP1b binding inh	JMJD2A Tudor	G9a inh	BAZ2B inh	CtBP-E1A blk	Six1-Eya2 inh
COc1ccc(C(=O)NC2CC2)cc1OC1CCN(Cc2cc(C)cc(C)c2)CC1	10%	-15%	x	-4%	-2	-9
CCOc1ccccc1NC(=O)c1c(NCc2sccc2C)sc2c1CCCCC2	4%	u	10µM*	u	x	x
C#CCOCCOCCOCCNc1nc(N2CCN(C(=O)[C@H]([C@@H](C)CC)n3cc([C@@H](N)CC(C)C)nn3)CC2)nc(N2CCN(C(=O)[C@H](Cc3ccc(O)cc3)n3cc([C@@H](N)CC(C)C)nn3)CC2)n1	18%	u	u	50µM*	-10	-13
Cc1cccc(OCCCCn2c(C3CC(=O)N(c4ccc(C)cc4C)C3)nc3ccccc32)c1 (stereo not drawn)	-1%	u	u	u	x	x
C=CCN1C(=O)S/C(=C/c2ccsc2)C1=O	60%	24%	2%[59 µM]	34%	10	6
COc1ccccc1CN1CCN(S(=O)(=O)c2ccccc2)CC1	u	40µM*	u	32µM*	1	-2
O=[N+]([O-])c1ccc(S(=O)(=O)NCC(c2cccnc2)N2CCOCC2)cc1 (stereo not drawn)	33%	-8%	-8%	x	x	5
Cc1ccccc1NC1=C(Cl)C(=O)N(C2CCCCC2)C1=O	41%	-1%	36%[59 µM]	-2%	0	11
O=C(Nc1cccc(Cl)c1)C1CCCN(C2=NS(=O)(=O)c3ccccc32)C1 (stereo not drawn)	13%	-18%	u	-6%	0	-11
CCCCC(c1nnnn1CC1CCCO1)N1CCN(Cc2ccccc2)CC1 (stereo not drawn)	39%	-33%	u	-1%	3	1
Fc1ccc(N/N=C/c2cccnc2)c(F)c1	18%	-24%	32µM*	-26%	-4	-3
O=C(NC1CCCCC1)C(c1cccnc1)N(CCc1ccccc1)C(=O)Cc1cccs1 (stereo not drawn)	u	-30%[57.1 µM]	4%[59 µM]	-5%	1	3
FC(F)(F)c1ccc(-c2nc3ccccc3s2)cc1	x	x	x	x	13	3
CN1CCc2c(C#N)c(N3CCCCC3)nc(NCc3ccccc3)c2C1	-17%	u	40µM*	u	-9	-14
O=C(CC1C(=O)NCCN1Cc1ccccc1C(F)(F)F)NC1CCCCC1 (stereo not drawn)	31%	-6%	40µM*	-9%[57.1 µM]	-18	3
Cc1ccc(OCc2cc(=O)n3cc(C)sc3n2)c(NC(=O)c2ccco2)c1	24%[57 µM]	u	6%[59 µM]	6%	x	x
Cc1ccc(-c2cc3c(n2-c2ccc(C)cc2)CC(C)(C)CC3=O)cc1	14%	u	-41%[59 µM]	-14%	x	x
CN1CCN(Cc2nc3ccccc3c(=O)n2Cc2nc(-c3ccccc3F)cs2)CC1	-7%	-22%	35µM*	-29%	-13	-7
Cc1ccc(/C=C2\SC(=S)N(C3CCS(=O)(=O)C3)C2=O)o1 (stereo not drawn)	-36%	u	x	40µM*	-24	-27
COc1ccc(OCC(=O)N/N=C/c2cccn2-c2cccc(C(=O)O)c2)cc1	u	45µM*	35µM*	79µM*	-8	-21
C=CCOc1cccc(C2C(C(=O)c3ccc(C)o3)=C(O)C(=O)N2c2nccs2)c1 (stereo not drawn)	10%	u	32µM*	u	-1	-5
[O-]/C(=C(\C(=S)Nc1ccc(SC(F)F)cc1)[n+]1cccc(CO)c1)c1ccc(Cl)s1	-13%	u	25µM*	32µM*	-9	-13
CC(Nc1ccc(Cl)cc1)C(=O)NN (stereo not drawn)	19%	0%	-8%[12.7 µM]	-3%	6	-12
C=CCc1ccc(OCC(O)CN2CCCCC2)c(OC)c1 (stereo not drawn)	28%	-20%	u	-2%	5	1
O=C(NCc1ccc(F)cc1)c1ccc(NC(=O)N2CC3CCCN3c3ccccc32)cc1 (stereo not drawn)	-9%	u	18%[59 µM]	8%	x	x
SMILES	HP1b binding inh	JMJD2A Tudor	G9a inh	BAZ2B inh	CtBP-E1A blk	Six1-Eya2 inh
Cc1ccc(-c2cnc(SCCNC(=O)c3ccco3)[nH]2)cc1	0%	-21%	45µM*	-34%	-11	1
Cc1cc(NC(=O)CSc2nc3c([nH]c4ccccc43)c(=O)n2-c2cccc(Cl)c2)no1	23%[57 µM]	-16%	15%[59 µM]	3%	x	x
C=CCN(CC=C)CCOc1cccc2ccccc12	u	20µM*	11µM*	50µM*	3	-7
CCN(CC)S(=O)(=O)c1ccc(C(=O)NCc2n[nH]c(=S)n2-c2ccc(Cl)c(Cl)c2)cc1	1%	-31%	16µM*	-37%	-7	0
O=C(CC(c1ccc(F)cc1)c1ccco1)N1CCOCC1 (stereo not drawn)	48%	-13%	-29%	12%	5	-2
COc1ccc(NC(=O)CN(C)C(=O)Cc2ccc3c(c2)CCC3)cc1	4%	-21%	50µM*	-33%	-1	-3
OC[C@@H]1CN(Cc2ccc3c(c2)OCO3)C[C@H](n2cnc3c(NCc4ccncc4)ncnc32)O1	x	x	x	x	-14	10
N#Cc1ccccc1CN1C(=O)c2ccccc2Sc2ccc(C(=O)OCc3ccco3)cc21	6%[57 µM]	-21%	6%[59 µM]	-11%	x	x
CCN(CC)S(=O)(=O)c1ccc(N2CCCC2)c(NC(=O)C2=COCCO2)c1	24%	-6%	50µM*	-2%	-1	7
O=C(CCS(=O)(=O)c1ccc(Br)s1)Nc1ccccc1Br	1%	-20%	50µM*	-33%	2	2
CS(=O)(=O)n1nc(-c2cccnc2)nc1NCc1ccccc1	32%	-12%	-25%	-17%	-25	8
Cc1ccc(NC(=O)CSc2ccc3nnc(CCNC(=O)c4ccccc4)n3n2)c(C)c1	21%	-11%	24%[59 µM]	-3%	-3	-9
COc1ccccc1CN1COc2ccc3c(oc(=O)c4ccccc43)c2C1	21%	u	0.79µM*	5µM*	x	x
CCCN1C(=O)/C(=C2\SC(N3CCCCC3)=NC2=O)c2ccccc21	-70%	40µM*	22µM*	16µM*	-7	-18
Cc1cc(C)c2nc(SC(C)C(=O)NCC(=O)Nc3ccc(F)c(F)c3F)cc(C)c2c1 (stereo not drawn)	9%	-10%	18µM*	6%	-1	3
CC(C)NC(=O)C1(C)CN(S(C)(=O)=O)CC(=O)N1C1CCCCCC1 (stereo not drawn)	x	x	x	x	-10	12
COc1ccc(N=C2SC(C(=O)N3CCN(c4ccc([N+](=O)[O-])cc4)CC3)CC(=O)N2C)cc1 (stereo not drawn)	21%	-12%	x	u	-1	-13
O=C(O)c1ccc(N/N=C2/CCSc3ccc(F)cc32)cc1	-8%	u	50µM*	u	-10	-13
COc1ccc(OC)c(S(=O)(=O)NCC(c2cccs2)S(=O)(=O)c2ccc(F)cc2)c1 (stereo not drawn)	59%	-22%	9%[59 µM]	16%	x	x
